The supplement of paper PMC10849652
Of roughly 7,900 targets only a part is listed; those with a hit were picked by preference. About 0.6% of all pairs of compound and target were hits. Unmarked numbers belong to inactive results.

How the values were obtained:
Test in all cases: log2 fold change, soluble protein after heating vs DMSO (PISA); higher = thermal stabilisation; K562 cells, 10 uM, 30 min; active = over 0.2 and 3.5 SD of the protein, either way, in both replicates (recomputed)
[1] = compound: CC1=C(C=C(C=C1)NC(=O)C2=CC(=CC=C2)C(C)(C)C#N)NC3=CC4=C(C=C3)N=CN(C4=O)C
Method in brief: (§1)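 Quantification of soluble protein used TMTpro 16plex LC-MS/MS, with channel sums equalised. Samples were the supernatant after 21,000xg for 90 min of pooled aliquots from K562 cells (2×10^6 cells/mL) treated with 10 μM compound for 30 min, heated for 3 min over 48°C-58°C, and extracted in PBS with 0.5% NP-40 at 4°C. Values, from duplicates, describe thermal stability against control samples on a log2 fold-change scale.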

[2] = compound: CC1=C(C=C(C=C1)NC(=O)C2=CC(=CC=C2)N(C)C)NC(=O)C3=CC=C(C=C3)O
Method in brief: as §1

[3] = compound: CC1=CC=C(C=C1)SC2=C3C=C(SC3=CN=C2)C(=O)N
Method in brief: as §1

[4] = compound: CC1=NC(=CC=C1)C2=C(N=C(N2)C(C)(C)C)C3=CC4=NC=CN=C4C=C3
Method in brief: as §1

Nexturastat A = compound: CCCCN(Cc1ccc(C(=O)NO)cc1)C(=O)Nc1ccccc1 [Nexturastat A]
Method in brief: as §1

vemurafenib = compound: CCCS(=O)(=O)Nc1ccc(F)c(C(=O)c2c[nH]c3ncc(-c4ccc(Cl)cc4)cc23)c1F [vemurafenib]
Method in brief: as §1

[5] = compound: CCCS(=O)(=O)Nc1ccc(F)c(C(=O)c2c[nH]c3ncc(Cl)cc23)c1F
Method in brief: as §1

[6] = compound: CCCc1cc(C)[nH]c(=O)c1CNC(=O)c1cc(-c2ccnc(N3CCN(C)CC3)c2)cc2c1cnn2C(C)C
Method in brief: as §1

givinostat = compound: CCN(CC)Cc1ccc2cc(COC(=O)Nc3ccc(C(=O)NO)cc3)ccc2c1 [givinostat]
Method in brief: as §1

barasertib = compound: CCN(CCCOc1ccc2c(Nc3cc(CC(=O)Nc4cccc(F)c4)[nH]n3)ncnc2c1)CCOP(=O)(O)O [barasertib]
Method in brief: as §1

[7] = compound: CC[C@@H]1C(=O)N(C)c2cnc(Nc3ccc(C(=O)NC4CCN(C)CC4)cc3OC)nc2N1C1CCCC1
Method in brief: as §1

volasertib = compound: CC[C@@H]1C(=O)N(C)c2cnc(Nc3ccc(C(=O)N[C@H]4CC[C@H](N5CCN(CC6CC6)CC5)CC4)cc3OC)nc2N1C(C)C [volasertib]
Method in brief: as §1

[8] = compound: CC[C@H](C)N1C=C(C2=C(C=C(C=C21)C3=CN=C(C=C3)N4CCNCC4)C(=O)NCC5=C(C=C(NC5=O)C)C)C
Method in brief: as §1

epoxomicin = compound: CC[C@H](C)[C@@H](C(=O)N[C@@H]([C@@H](C)O)C(=O)N[C@@H](CC(C)C)C(=O)[C@]1(CO1)C)NC(=O)[C@H]([C@@H](C)CC)N(C)C(=O)C [epoxomicin]
Method in brief: as §1

[9] = compound: CCn1c(C(=O)N(C2CC2)C2CC2)cc2c3c(ncn3C)c(Nc3cc(C)n(C)n3)nc21
Method in brief: as §1

[10] = compound: CN(C)CC(=O)Nc1ccc2[nH]c(=O)c3ccccc3c2c1
Method in brief: as §1

rosiglitazone = compound: CN(CCOC1=CC=C(C=C1)C[C@H]2C(=O)NC(=O)S2)C3=CC=CC=N3 (racemic) [rosiglitazone]
Method in brief: as §1

[11] = compound: CN1C2=C(C3=C1C(=O)N(N=C3)CC4=CC(=CC=C4)N)SC(=C2)S(=O)C
Method in brief: as §1

[12] = compound: CCn1cc(-c2ccnc3[nH]c(-c4cccc(CN(C)C)c4)cc23)c(-c2ccc(NC(=O)N(C)C)cc2)n1
Method in brief: as §1

[13] = compound: CN1CCC(CNc2ccc3ncc(-c4cccc(OC(F)(F)F)c4)n3n2)CC1
Method in brief: as §1

Chain of UniProt O94829 (O94829 whole entry, looked up): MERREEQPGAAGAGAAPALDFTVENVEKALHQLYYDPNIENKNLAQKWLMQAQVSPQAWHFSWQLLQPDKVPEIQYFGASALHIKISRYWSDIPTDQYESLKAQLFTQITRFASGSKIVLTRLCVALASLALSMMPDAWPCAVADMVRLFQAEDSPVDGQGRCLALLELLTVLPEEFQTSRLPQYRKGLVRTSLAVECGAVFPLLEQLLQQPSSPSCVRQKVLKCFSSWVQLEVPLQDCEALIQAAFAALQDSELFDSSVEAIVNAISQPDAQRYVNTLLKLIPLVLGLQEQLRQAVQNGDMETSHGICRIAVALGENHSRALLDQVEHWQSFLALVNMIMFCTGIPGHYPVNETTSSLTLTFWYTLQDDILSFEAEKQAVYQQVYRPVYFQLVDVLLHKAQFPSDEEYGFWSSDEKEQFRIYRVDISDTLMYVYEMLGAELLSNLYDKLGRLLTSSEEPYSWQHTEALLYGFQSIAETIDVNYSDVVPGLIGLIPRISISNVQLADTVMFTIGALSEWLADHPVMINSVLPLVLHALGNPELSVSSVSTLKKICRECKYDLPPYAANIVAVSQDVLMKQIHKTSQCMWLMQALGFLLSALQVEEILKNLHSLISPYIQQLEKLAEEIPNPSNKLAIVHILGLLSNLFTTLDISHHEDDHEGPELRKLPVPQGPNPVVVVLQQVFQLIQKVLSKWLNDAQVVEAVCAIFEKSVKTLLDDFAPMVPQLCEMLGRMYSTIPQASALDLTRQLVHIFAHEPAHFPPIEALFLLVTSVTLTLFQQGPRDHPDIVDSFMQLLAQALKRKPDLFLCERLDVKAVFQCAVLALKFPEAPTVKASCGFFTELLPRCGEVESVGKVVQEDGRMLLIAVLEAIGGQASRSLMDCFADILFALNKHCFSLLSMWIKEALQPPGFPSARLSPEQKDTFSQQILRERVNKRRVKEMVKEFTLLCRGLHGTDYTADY
Chain of UniProt Q9UHB6 (Q9UHB6 whole entry, looked up): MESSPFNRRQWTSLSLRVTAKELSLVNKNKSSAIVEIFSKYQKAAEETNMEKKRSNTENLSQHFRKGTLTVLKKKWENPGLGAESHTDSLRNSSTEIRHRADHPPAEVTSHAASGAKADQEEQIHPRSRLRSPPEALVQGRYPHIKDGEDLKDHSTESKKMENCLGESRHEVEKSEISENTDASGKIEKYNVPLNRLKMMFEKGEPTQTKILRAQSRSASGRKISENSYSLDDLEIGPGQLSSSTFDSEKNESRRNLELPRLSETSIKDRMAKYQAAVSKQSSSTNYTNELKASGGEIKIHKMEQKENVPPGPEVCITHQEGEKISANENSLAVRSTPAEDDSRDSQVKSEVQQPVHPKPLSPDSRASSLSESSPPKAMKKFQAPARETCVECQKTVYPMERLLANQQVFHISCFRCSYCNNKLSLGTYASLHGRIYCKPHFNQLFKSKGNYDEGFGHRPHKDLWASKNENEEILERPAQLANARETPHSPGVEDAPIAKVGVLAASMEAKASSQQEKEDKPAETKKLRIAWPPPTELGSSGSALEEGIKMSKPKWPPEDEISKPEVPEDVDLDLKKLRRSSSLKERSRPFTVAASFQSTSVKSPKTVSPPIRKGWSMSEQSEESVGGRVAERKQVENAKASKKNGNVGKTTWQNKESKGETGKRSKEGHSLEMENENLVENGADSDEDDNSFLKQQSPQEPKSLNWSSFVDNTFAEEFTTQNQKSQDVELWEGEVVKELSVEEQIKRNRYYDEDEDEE
Chain of UniProt Q16644 (Q16644 whole entry, looked up): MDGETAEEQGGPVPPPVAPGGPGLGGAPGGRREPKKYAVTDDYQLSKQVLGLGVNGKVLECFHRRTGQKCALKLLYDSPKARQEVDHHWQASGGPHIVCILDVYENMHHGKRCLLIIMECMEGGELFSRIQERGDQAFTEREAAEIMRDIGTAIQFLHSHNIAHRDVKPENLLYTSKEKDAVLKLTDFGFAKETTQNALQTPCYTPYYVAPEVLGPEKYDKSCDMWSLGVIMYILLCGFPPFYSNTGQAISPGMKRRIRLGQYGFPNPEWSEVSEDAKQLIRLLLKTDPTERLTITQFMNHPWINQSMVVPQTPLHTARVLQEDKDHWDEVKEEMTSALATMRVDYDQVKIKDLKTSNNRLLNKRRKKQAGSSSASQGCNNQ
Chain of UniProt Q9H6K1 (Q9H6K1 whole entry, looked up): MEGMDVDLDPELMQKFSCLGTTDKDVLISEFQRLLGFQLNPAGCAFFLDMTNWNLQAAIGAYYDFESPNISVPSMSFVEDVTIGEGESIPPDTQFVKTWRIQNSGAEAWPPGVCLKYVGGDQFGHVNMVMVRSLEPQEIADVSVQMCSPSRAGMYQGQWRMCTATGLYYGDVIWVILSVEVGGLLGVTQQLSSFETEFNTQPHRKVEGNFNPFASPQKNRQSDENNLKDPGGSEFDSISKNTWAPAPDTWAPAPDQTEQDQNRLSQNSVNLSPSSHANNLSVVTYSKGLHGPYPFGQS
Chain of UniProt P52732 (P52732 whole entry, looked up): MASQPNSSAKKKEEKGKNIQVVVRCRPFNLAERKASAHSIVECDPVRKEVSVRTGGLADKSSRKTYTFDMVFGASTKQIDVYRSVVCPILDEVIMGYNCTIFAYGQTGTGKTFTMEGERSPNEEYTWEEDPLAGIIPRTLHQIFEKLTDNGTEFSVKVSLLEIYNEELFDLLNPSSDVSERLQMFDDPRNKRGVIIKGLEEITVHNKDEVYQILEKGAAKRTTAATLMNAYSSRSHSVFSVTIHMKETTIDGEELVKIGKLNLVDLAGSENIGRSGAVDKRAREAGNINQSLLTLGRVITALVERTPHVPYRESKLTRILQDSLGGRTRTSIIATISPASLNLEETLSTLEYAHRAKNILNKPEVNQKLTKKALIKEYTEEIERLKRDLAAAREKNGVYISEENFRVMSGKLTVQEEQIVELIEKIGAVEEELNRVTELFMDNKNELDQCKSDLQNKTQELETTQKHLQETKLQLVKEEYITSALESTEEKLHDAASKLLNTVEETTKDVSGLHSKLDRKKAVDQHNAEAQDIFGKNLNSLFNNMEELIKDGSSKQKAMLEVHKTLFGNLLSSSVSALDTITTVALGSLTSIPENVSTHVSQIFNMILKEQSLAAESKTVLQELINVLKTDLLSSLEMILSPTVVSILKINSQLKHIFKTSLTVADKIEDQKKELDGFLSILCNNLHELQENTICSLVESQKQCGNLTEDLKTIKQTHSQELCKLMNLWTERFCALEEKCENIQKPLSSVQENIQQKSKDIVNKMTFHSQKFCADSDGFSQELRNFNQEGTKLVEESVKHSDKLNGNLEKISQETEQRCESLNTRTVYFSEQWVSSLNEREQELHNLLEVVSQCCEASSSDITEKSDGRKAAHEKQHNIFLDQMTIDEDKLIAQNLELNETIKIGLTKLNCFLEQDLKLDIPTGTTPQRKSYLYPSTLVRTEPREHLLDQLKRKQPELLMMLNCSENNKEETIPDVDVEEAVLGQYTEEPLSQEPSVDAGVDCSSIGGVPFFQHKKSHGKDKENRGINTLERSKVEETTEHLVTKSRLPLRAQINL
Chain of UniProt Q9H9P8 (Q9H9P8 whole entry, looked up): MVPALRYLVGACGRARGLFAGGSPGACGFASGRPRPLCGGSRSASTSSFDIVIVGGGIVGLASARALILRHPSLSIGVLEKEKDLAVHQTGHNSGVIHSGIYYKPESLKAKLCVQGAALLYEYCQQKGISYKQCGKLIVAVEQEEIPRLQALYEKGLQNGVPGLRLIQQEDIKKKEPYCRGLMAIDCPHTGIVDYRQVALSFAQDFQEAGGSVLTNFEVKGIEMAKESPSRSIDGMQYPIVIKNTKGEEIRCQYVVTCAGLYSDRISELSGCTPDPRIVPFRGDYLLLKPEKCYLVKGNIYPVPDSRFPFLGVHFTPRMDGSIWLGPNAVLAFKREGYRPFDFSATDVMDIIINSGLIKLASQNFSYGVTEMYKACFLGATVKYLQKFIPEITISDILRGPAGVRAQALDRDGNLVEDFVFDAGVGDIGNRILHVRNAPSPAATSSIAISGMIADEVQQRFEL
Chain of UniProt Q99661 (Q99661 whole entry, looked up): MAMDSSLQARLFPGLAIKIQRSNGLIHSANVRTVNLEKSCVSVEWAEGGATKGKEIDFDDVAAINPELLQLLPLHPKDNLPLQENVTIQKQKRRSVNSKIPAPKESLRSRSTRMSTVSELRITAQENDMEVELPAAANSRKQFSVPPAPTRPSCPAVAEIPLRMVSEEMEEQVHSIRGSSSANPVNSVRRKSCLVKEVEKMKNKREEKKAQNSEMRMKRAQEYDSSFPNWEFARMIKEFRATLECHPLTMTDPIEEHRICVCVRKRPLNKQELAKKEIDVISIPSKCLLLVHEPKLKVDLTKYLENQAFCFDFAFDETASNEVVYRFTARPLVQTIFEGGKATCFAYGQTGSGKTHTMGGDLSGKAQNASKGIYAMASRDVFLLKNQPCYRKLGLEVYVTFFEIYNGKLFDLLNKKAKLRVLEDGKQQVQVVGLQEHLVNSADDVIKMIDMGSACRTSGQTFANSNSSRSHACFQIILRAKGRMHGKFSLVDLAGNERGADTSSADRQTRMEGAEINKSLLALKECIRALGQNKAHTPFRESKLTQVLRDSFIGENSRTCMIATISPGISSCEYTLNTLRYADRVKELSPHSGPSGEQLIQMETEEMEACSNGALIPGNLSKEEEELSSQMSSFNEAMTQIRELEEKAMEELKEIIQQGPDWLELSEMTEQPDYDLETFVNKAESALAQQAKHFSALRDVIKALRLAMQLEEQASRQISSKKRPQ

Row | Target | log2 fold change [1] | log2 fold change [2] | log2 fold change [3] | log2 fold change [4] | log2 fold change (Nexturastat A) | log2 fold change (vemurafenib) | log2 fold change [5] | log2 fold change [6] | log2 fold change (givinostat) | log2 fold change (barasertib) | log2 fold change [7] | log2 fold change (volasertib) | log2 fold change [8] | log2 fold change (epoxomicin) | log2 fold change [9] | log2 fold change [10] | log2 fold change (rosiglitazone) | log2 fold change [11] | log2 fold change [12] | log2 fold change [13]
1 | ILRUN (UniProt Q9H6K1) | 0.06 | -0.02 | 0.088 | 0.005 | 0.072 | 0.059 | 0.135 | -0.026 | -0.051 | -0.044 | -0.079 | -0.429 (active) | 0.024 | 0.042 | -0.013 | 0.016 | -0.019 | -0.09 | – | –
2 | KIF2C (UniProt Q99661) | 0.012 | -0.038 | 0.057 | 0.067 | 0.02 | 0.087 | 0.053 | 0.03 | 0.016 | 0.053 | -0.037 | -0.357 (active) | 0.084 | 0.019 | -0.042 | 0.09 | 0.057 | 0.003 | -0.063 | -0.06
3 | LIMA1 isoform 4 (UniProt Q9UHB6) | -0.082 | 0.133 | -0.014 | 0.033 | 0.004 | 0.061 | 0.011 | -0.033 | 0.032 | -0.025 | -0.006 | -0.115 | -0.021 | 0.003 | -0.015 | -0.053 | -0.01 | -0.006 | 0 | 0.086
4 | KHDC4 (UniProt Q7Z7F0) | -0.008 | -0.055 | 0.026 | 0.071 | 0.068 | 0.113 | 0.017 | 0.038 | 0.048 | 0.049 | -0.063 | -0.236 (active) | 0.107 | 0.036 | -0.045 | 0.137 | 0.035 | 0.071 | -0.057 | -0.014
5 | MAPKAPK3 (UniProt Q16644) | 0.24 | 0.097 | -0.025 | 0.069 | -0.134 | 0.033 | 0.063 | -0.012 | 0.015 | 0.039 | -0.084 | 0.036 | 0.003 | 0.064 | 0.048 | -0.015 | 0.004 | -0.14 | 0.016 | -0.049
6 | IPO13 (UniProt O94829) | 0.068 | -0.013 | -0.008 | -0.027 | -0.03 | -0.01 | 0.047 | 0.009 | -0.011 | 0.044 | -0.367 (active) | -0.291 (active) | -0.081 | 0.048 | 0.015 | -0.013 | 0.072 | 0.048 | -0.084 | -0.333 (active)
7 | L2HGDH (UniProt Q9H9P8) | 0.03 | 0.009 | 0.021 | -0.046 | -0.102 | 0.015 | -0.042 | -0.081 | -0.016 | 0.011 | -0.088 | -0.014 | 0.006 | -0.02 | -0.023 | -0.027 | 0.031 | -0.11 | -0.067 | -0.325 (active)
8 | KIF11 (UniProt P52732) | -0.032 | -0.119 | -0.005 | -0.033 | 0.155 | 0.071 | 0.077 | 0.076 | 0.09 | 0.049 | 0.016 | -0.42 | 0.081 | -0.032 | -0.076 | 0.041 | 0.031 | 0.182 | 0.023 | 0.022
